These results are taken from the supplement of paper PMC4206461.

SMILES strings stand for the structures.

The assay has as its system Pseudomonas aeruginosa PA14 dppBCDF deletion mutant. The assay is described as follows: respiration area under curve with compound as sole nitrogen source, 24 h (OmniLog AUC (arbitrary units)); higher = more respiration / better utilisation as nitrogen source, active = 2000 or more. The conditions noted are these: plate: PM8. On the procedure: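 Biolog Phenotype MicroArray plates PM6-PM8: each di/tripeptide is the sole nitrogen source. Tetrazolium reduction was read in the OmniLog every 15 min for 24 h at 37°C and summarised as area under the respiration curve (arbitrary units). Values below 2000 count as no respiration. Strain is the dipeptide ABC transporter deletion mutant.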
For the compound `N[C@@H](Cc1ccc(O)cc1)C(=O)NCC(=O)NCC(=O)O`, the “respiration area under curve” value is 4900 (active).
